From PubChem
A selection: hits, their analogues and other compounds. The true share with any hit is near 12%.
Pf growth 96h: Primary qHTS for delayed death inhibitors of the malarial parasite plastid, 96 hour incubation; Potency, µM (series often up to 28.7 µM), inactives show at the top dose activity change, negative = inhibition, usual class: inhibitors; 320,000 tested, 6.9% active; AID 504834, 2011; P. falciparum luciferase reporter growth, 96 h; note: % is set by controls: 0 for no effect and ±100 for the full control effect
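Infected RBCs, 2% Hct / 0.05% parasitemia final; luciferase-reporter P. falciparum; cpd 96 h, 37 C, 5% CO2; luciferase detection reagent; luminescence.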
SARS PLP yeast: qHTS of Yeast-based Assay for SARS-CoV PLP; S. cerevisiae expressing SARS-CoV PLpro, growth rescue; Potency, µM (series often up to 32.9 µM), without a hit: top-dose activity, positive = growth rescue, actives largely listed as activators; 330,000 tested, 0.19% active; calls by dose curve; note: 0% is about no effect; nearly all actives have a fitted effect of over 55% in size
Sm TGR inh: qHTS Assay for the Inhibitors of Schistosoma Mansoni Peroxiredoxins; Schistosoma mansoni thioredoxin glutathione reductase (TGR), Q962Y6; purified TGR, DTNB reduction, TNB absorbance 405 nm; Potency, µM (highest dose often 114 µM), inactives show at the highest dose activity change, negative = inhibition, usual class: inhibitors; 360,000 tested, 3% active; note: % is set by controls: 0 for no effect and ±100 for the full control effect; nearly all actives have a fitted effect of over 60% in size
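TGR 20 nM + NADPH 100 uM (dispensed conc.), cpd preinc 15 min RT; start with NADPH (500 uM addition) then DTNB (15 mM addition). Kinetic TNB absorbance, 405 nm filter. Four-parameter Hill fit across titration.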
Pf growth 48h: Primary qHTS for delayed death inhibitors of the malarial parasite plastid, 48 hour incubation; 310,000 tested, 5.9% active; P. falciparum luciferase growth in erythrocytes, 48 h; AID 504832, 2011; Potency, µM (series often up to 28.7 µM), for inactives: top-dose activity change, negative = inhibition, usual class: inhibitors; note: % is set by controls: 0 for no effect and ±100 for the full control effect
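Growth was read as firefly luciferase luminescence after a 48 h, 37 C, 5% CO2 exposure of compounds to reporter-bearing P. falciparum cultures (0.1% parasitemia, 2% hematocrit final) in Albumax-supplemented RPMI 1640.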
* = called active by the depositor; [ ] = another dose, or the depositor's remark. Unless noted, calls come from the whole dose curve; as a rule, active = well fitted curve in the direction sought with a large enough effect; inconclusive = small, poorly fitted or top-dose-only effect, or another doubt; inactive = no such curve, though single readings can be large; an effect the other way counts as inactive or inconclusive. Potency is the fitted concentration of half-maximal effect.

CC(C)CC(NC(=O)C1CCC(C)CC1)C(=O)Nc1ccc2c(c1)OCCO2 (stereo unspecified) was read as Pf growth 96h -5%, SARS PLP yeast -7% and Sm TGR inh 5%.
For COC(=O)c1ccc(NC(=O)CC2C(=O)N(c3cccc(F)c3)C(=O)N2CC(C)C)cc1 (stereo unspecified) the results were Sm TGR inh -3%.
For CC1CC(C)CN(C(=O)c2cc(-c3ccncc3)nc3ccccc23)C1 (stereo unspecified) the results were Pf growth 96h inconclusive, SARS PLP yeast -12%, Sm TGR inh -1% and Pf growth 48h 9.3µM*.
Cn1cnnc1Sc1cc(N2CCN(S(=O)(=O)c3ccc(Cl)c(Cl)c3)CC2)ccc1[N+](=O)[O-] was read as Pf growth 96h -2%, SARS PLP yeast 6%, Sm TGR inh -10% and Pf growth 48h 12µM*.
Screening COc1cc(-c2nc(CN3CCN(c4ncccn4)CC3)c(C)o2)ccc1F returned Pf growth 96h -95%, SARS PLP yeast -1%, Sm TGR inh -22%[57.1 µM] and Pf growth 48h -3%.
`O=C1CCC(C(=O)N2CCCO2)CN1Cc1cccc(C(F)(F)F)c1` (stereo unspecified) gave Pf growth 96h 50%, SARS PLP yeast -5%, Sm TGR inh -5% and Pf growth 48h 8%.
COc1ccc2c(Sc3ccc(Cl)cc3)c(C(=O)NCCCN3CCCCC3)[nH]c2c1 was read as Sm TGR inh 4%.
For O=C(c1cccc(Cl)c1)N1CCC(=O)N(C(COCc2ccccc2)Cc2ccccc2)CC1 (stereo unspecified) the results were Pf growth 96h 10µM*, SARS PLP yeast 10%, Sm TGR inh -16% and Pf growth 48h inconclusive.
CC1CCc2nc3ccccc3c(C(=O)OCC(=O)N3CCc4ccccc43)c2C1 (stereo unspecified) was read as Pf growth 96h inconclusive, SARS PLP yeast 1%, Sm TGR inh -2% and Pf growth 48h 8.3µM*.
Screening Cn1c(N2CCOCC2)nc2c1c(=O)n(Cc1ccc(Cl)c(Cl)c1)c(=O)n2C returned Pf growth 96h inconclusive, SARS PLP yeast -13%, Sm TGR inh -1% and Pf growth 48h inconclusive.
For COc1cnc(-c2ccccn2)nc1Oc1ccc(Cl)cc1 the results were Pf growth 96h 5.2µM*, SARS PLP yeast -18%, Sm TGR inh inconclusive and Pf growth 48h 0.37µM*.
Cc1cccc(NC(=O)c2ccc(OCc3c(C)noc3C)cc2)n1 was read as Pf growth 96h -24%, Sm TGR inh -7% and Pf growth 48h inconclusive.
For CC1CCN(C(=O)Cn2c(=O)n(CCCCCC(=O)NCc3ccccc3Cl)c(=O)c3sccc32)CC1 the results were Sm TGR inh -1%.
For CCOC(=O)C1=C(C2=CCCCC2)c2ccc(OC)cc2N(S(=O)(=O)C(F)(F)F)C1C(=O)OCC (stereo unspecified) the results were SARS PLP yeast -4%.
O=C(O)/C=C/c1cccc(NC(=O)c2ccc(Cl)cc2)c1 was read as Pf growth 96h 5%, SARS PLP yeast 0%, Sm TGR inh 12% and Pf growth 48h 0.33µM*.
For Cc1ccc(S(=O)(=O)Nc2cc(Cl)c(O)cc2C)cc1 the results were Pf growth 96h 48%, SARS PLP yeast 4%, Sm TGR inh 50µM* and Pf growth 48h 25%.
Cc1ccc(C2C3=C(CC(C)(C)CC3=O)OC3=C2C(=O)CC(C)(C)C3)cc1 was read as Pf growth 96h -6%, SARS PLP yeast 11% and Pf growth 48h 10µM*.
Screening CCSc1ccc2c(c1)N(CCCN1CCN(C)CC1)c1ccccc1S2 returned Pf growth 96h inconclusive, Sm TGR inh -2% and Pf growth 48h 9.3µM*.
Screening Cc1cc(C)cc(C(=O)n2cnnc2N)c1 returned SARS PLP yeast -4%, Sm TGR inh -10% and Pf growth 48h 0%.
`COc1cccc(NC(=O)CSc2nc3ccccc3cc2Cc2ccccc2)c1` gave Pf growth 96h 7.4µM*, SARS PLP yeast 1%, Sm TGR inh 8% and Pf growth 48h 3.3µM*.
CC1Cc2ccccc2N1Cc1cc(=O)c(OCC(=O)NCCc2ccccc2)co1 (stereo unspecified) was read as Pf growth 96h inconclusive, SARS PLP yeast -3%, Sm TGR inh -6% and Pf growth 48h 13µM*.
`CC1=C(C(=O)OC(C)C)C(c2cccc(F)c2)N2C(=O)C(C)SC2=N1` (stereo unspecified) gave Pf growth 96h inconclusive, SARS PLP yeast 7%, Sm TGR inh 0% and Pf growth 48h 12µM*.
